CYP2C19 inh: blocks human cytochrome P450 2C19; P33261; CYP2C19 Supersomes, luciferin-H EGE luminescence, 30 min; inhibition, % at 5 µM; hit rate 21% among 96,000; AID 778;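 active = CYP2C19 inhibition above a set limit at 5 µM in the primary screen, cut at about 50% in these data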;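 also: plate controls were negative control wells for no effect and 2.5 mM tranylcypromine positive control for full effect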
CYP2C19 act: cytochrome P450 2C19 (human) activation; AID 1025; P33261; activation factor at 5 µM; 96,000 tested, under 10 active; recombinant CYP2C19, luciferin-H EGE luminescence; hits give high values; 0 = fully inhibited enzyme, 1 = untreated enzyme;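 active = activation factor of at least 2 at 5 µM in the primary screen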;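 also: 0 = wells with 2.5 mM tranylcypromine and 1 = vehicle-only wells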
Cav32 inh: inhibitors of human Cav3.2 T-type calcium channel; O95180; Cav3.2-expressing cells, Fluo-4 calcium fluorescence FDSS; hits give low values; B-score at 10 µM; hit rate 4% among 100,000;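 active = single-dose well whose peak fluorescence ratio is a statistical outlier from its plate by either plate-standardised score or position-corrected B-score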
CYP2C9 act: increases human cytochrome P450 2C9 activity | recombinant CYP2C9, luciferin-H conversion, luminescence; hits give high values; factor 1 = untreated enzyme, 0 = blocked | activation factor at 5 µM | P11712 | hit rate 1.4% among 96,000;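 active = activation factor of 2 or more for CYP2C9 at a 5 µM dose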;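 also: 0 = sulfaphenazole-blocked wells and 1 = vehicle-only wells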
Target sequence (P11712 whole entry, looked up): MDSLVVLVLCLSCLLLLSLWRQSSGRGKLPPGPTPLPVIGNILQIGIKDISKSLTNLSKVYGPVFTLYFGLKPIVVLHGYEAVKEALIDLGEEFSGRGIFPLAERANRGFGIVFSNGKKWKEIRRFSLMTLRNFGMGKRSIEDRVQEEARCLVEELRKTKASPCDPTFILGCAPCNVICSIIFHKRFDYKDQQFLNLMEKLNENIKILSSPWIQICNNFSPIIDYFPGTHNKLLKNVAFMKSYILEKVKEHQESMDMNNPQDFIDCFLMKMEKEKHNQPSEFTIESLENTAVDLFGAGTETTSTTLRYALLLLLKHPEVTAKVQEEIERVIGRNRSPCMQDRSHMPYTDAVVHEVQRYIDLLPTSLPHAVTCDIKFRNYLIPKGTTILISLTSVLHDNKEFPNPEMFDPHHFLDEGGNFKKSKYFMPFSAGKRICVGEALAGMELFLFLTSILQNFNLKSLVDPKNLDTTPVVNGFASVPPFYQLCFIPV
CYP2C9 inh: human CYP2C9 inhibition | CYP2C9 Supersomes, luciferin-H conversion, luminescence | inhibition, % at 5 µM | hit rate 20% among 96,000 | AID 777;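 active = blocking of liver enzyme CYP2C9 beyond about 50% at 5 µM, limit read from the data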
An asterisk follows results filed as active; x = not tested or not shown. This is a sample that favours compounds with a hit; in the whole collection about 27% have one here.

SMILES | CYP2C19 inh | CYP2C19 act | Cav32 inh | CYP2C9 act | CYP2C9 inh
COC(=O)C1=C(c2cc3ccccc3s2)C[C@@H]2CC[C@H]1N2C(=O)NCc1ccco1 | x | x | -2.7 | x | x
Cc1ccc(N2C(=O)/C(=C/c3ccc(CN(CCC#N)S(C)(=O)=O)o3)C(=O)NC2=S)cc1 | 11 | 0.9 | 1.1 | 0.5 | 47
CCOc1ccc(-n2c(O)c(C=NCCCn3ccnc3)c(=O)[nH]c2=O)cc1 | -13 | 1.1 | -0.16 | 0.6 | 43
COC(=O)C1=C(c2ccc(S(C)(=O)=O)cc2)C[C@@H]2CC[C@H]1N2C(=O)NCC1CC1 | x | x | 0.41 | x | x
O=P(OCC(F)(F)C(F)F)(N1CCOCC1)N1CCOCC1 | 2 | 1 | 0.044 | 1 | -4
Fc1ccc(CCNCc2cccc(Cl)c2)cc1 | 92* | 0.1 | 0.72 | 0.9 | 7
Cc1ccc2c(c1)C(c1ccccc1)NCC(=O)N2 (configuration not stated) | -6 | 1.1 | 1.1 | 1.1 | -6
CC(=NCC1CCCO1)c1c(O)n(Cc2ccccc2)c(=O)[nH]c1=O (configuration not stated) | 14 | 0.9 | 0.79 | 1.1 | -7
O=C(CF)NC(Nc1cccc2cccnc12)C(Cl)(Cl)Cl (configuration not stated) | 89* | 0.1 | -0.52 | 0.6 | 41
CCC(=NC1CC1)c1c(O)n(C2CCCCC2)c(=O)[nH]c1=O | 99* | 0 | -0.33 | 1 | 2
Oc1ccc(/C=N/NP(=S)(c2ccccc2)c2ccccc2)c(O)c1O | 83* | 0.2 | -2.3 | 0 | 96*
CC(NCc1ccc(Cl)c(Cl)c1)C(O)c1ccccc1 (configuration not stated) | 100* | 0 | -2.5 | 0.6 | 42
Cc1[nH]c2ccccc2c1C1=CCNCC1 | 21 | 0.8 | -1.5 | 0.3 | 74*
CCn1nc(-c2cccs2)nc2c(=O)n(C)c(=O)nc1-2 | 99* | 0 | x | 0.1 | 91*
CN1C(=O)c2ccccc2Sc2ccc(C(=O)N3CCC4(CC3)OCCO4)cc21 | 0 | 1 | x | 0.7 | 28
N[C@@H](Cc1c[nH]c2ccccc12)c1nnc(SCc2ccc(Cl)cc2)o1 | 66* | 0.3 | x | 0.6 | 44
COc1ccc(Cn2c(O)c(C=NCCCn3ccnc3)c(=O)[nH]c2=O)cc1 | 5 | 1 | 0.26 | 0.4 | 63*
COc1ccc2[nH]cc(C3=CCNCC3)c2c1 | x | x | 0.15 | x | x
COc1cc(C2NCc3ccccc3-n3cccc32)ccc1O (configuration not stated) | 73* | 0.3 | -0.82 | 0.3 | 66*
S=C(c1ccc(Cl)cc1)N1CCOCC1 | 66* | 0.3 | 0.47 | 0.9 | 10
CC(=O)N(C)CC#CCN1CCCC(CO)C1 (configuration not stated) | x | x | 0.58 | x | x
CCCCn1c(O)c(C(C)=NCc2cc(OC)cc(OC)c2)c(=O)[nH]c1=O | 87* | 0.1 | -3.9 | 0 | 98*
COC(=O)C1=C(c2cc3ccccc3s2)C[C@@H]2CC[C@H]1N2C(=O)N1CCOCC1 | x | x | 0.81 | x | x
Cn1cccc1CNCCc1ccccc1 | 34 | 0.7 | 0.019 | 1 | 3
CCN1C(=O)c2ccccc2Sc2ccc(C(=O)N3CCC4(CC3)OCCO4)cc21 | 6 | 0.9 | x | 0.2 | 83*
SMILES | CYP2C19 inh | CYP2C19 act | Cav32 inh | CYP2C9 act | CYP2C9 inh
COP(=O)(OC)C1(Nc2ccc(C)cc2)CCCCC1 | 83* | 0.2 | -0.0036 | 0.7 | 33
CCOC(=O)[C@@]1(C#N)C(c2ccc(Cl)c(Cl)c2)[C@H](C(N)=O)N2C=C(C(C)=O)C=C[C@H]21 (some centres not stated) | 19 | 0.8 | -2.1 | 1 | 3
CC(=O)OC1(Cc2ccccc2)CN2CCC1c1ccccc12 (configuration not stated) | 74* | 0.3 | -1.4 | 0.4 | 60*
O=c1c2ccccc2nc(-c2cccs2)n1-c1ccccc1 | 22 | 0.8 | -0.95 | 0.7 | 33
O=P(NS(=O)(=O)c1ccc(Br)cc1)(Oc1ccccc1)Oc1ccccc1 | 42 | 0.6 | -0.24 | 0 | 98*
CC(C)CCP(=O)(O)c1ccccc1 | 4 | 1 | 0.3 | 0.8 | 20
CCCC(C)C1(CC)C(=O)NC(=Nc2ccccc2)NC1=O (configuration not stated) | x | x | -0.059 | x | x
Cc1ccccc1-n1c(C)nc2sccc2c1=O | 53* | 0.5 | 0.87 | 1 | 5
CCCCN1C(=O)C(C2c3ccccc3C(=O)N2Cc2ccccc2)C(=O)NC1=S (configuration not stated) | 18 | 0.8 | x | 0.5 | 54*
COc1ccc(N=C2SCCCN2C)cc1 | x | x | -0.9 | x | x
OCC12COC3c4ccccc4C(OC1)N32 (configuration not stated) | 6 | 0.9 | -0.016 | 1 | -5
CC(=O)OC1(c2ccc(C)cc2)CN2CCC1c1ccccc12 (configuration not stated) | 99* | 0 | 0.54 | 1.3 | -27
CC(NCc1ccccc1Cl)C(O)c1ccccc1 (configuration not stated) | 96* | 0 | -0.12 | 1 | 1
CCCCn1c(N)c(C(=O)OCC2CCCO2)c2nc3ccccc3nc21 (configuration not stated) | 68* | 0.3 | -1.2 | 0.3 | 74*
CSc1nnc(C2CCNCC2)n1C | -22 | 1.2 | 0.58 | 1.1 | -12
O=C(c1csc2c1CCCCC2)N1CCC2(CC1)OCCO2 | 98* | 0 | 0.12 | 1.4 | -38
CCCCCCn1c(O)c(C=NCCCn2ccnc2)c(=O)[nH]c1=O | 40 | 0.6 | 0.36 | 0.1 | 93*
O=C(C1CCCN(c2nnc(-n3cccc3)s2)C1)N1CCC2(CC1)OCCO2 (configuration not stated) | 41 | 0.6 | 0.64 | 0.8 | 22
COc1ccccc1N(CC(=O)NC1CCCC1)C(=O)c1cnn(C(C)C)c1 | x | x | 0.25 | x | x
O=P(NS(=O)(=O)c1ccccc1)(Oc1ccccc1)Oc1ccccc1 | 0 | 1 | 0.13 | 0.3 | 65*
CCCC(C)C1(CC)C(=O)NC(=Nc2ccc(F)cc2)NC1=O (configuration not stated) | 17 | 0.8 | 0.85 | 0.4 | 58*
O=C(CSc1ccccc1)N1CCC2(CC1)OCCO2 | 98* | 0 | -0.011 | 0.8 | 23
C=CCn1c(O)c(C(CC)=NC2CC2)c(=O)[nH]c1=O | 10 | 0.9 | 0.63 | 0.9 | 6
CC(C)(C)C(O)C(Oc1ccc(Cl)cc1)n1cncn1 (configuration not stated) | 95* | 0 | x | 0.4 | 58*
O=C(O)[C@H]1C[C@@H]1[C@H](NP(=O)(c1ccccc1)c1ccccc1)c1ccccc1 | x | x | -1.6 | x | x
CN(C)c1ccc(CN2CC=C(c3ccc(F)cc3)CC2)cc1 | 62* | 0.4 | -0.045 | 1.1 | -7
COC(=O)CC(=O)c1ccc2c(c1)OCO2 | x | x | 0.013 | x | x
Cc1c(C(=O)N2CCC3(CC2)OCCO3)sc2ncnc(N(C)c3ccccc3)c12 | 13 | 0.9 | x | 0.3 | 73*
CN[C@@H]1C[C@@H](c2ccc(Cl)c(Cl)c2)c2ccccc21 | x | x | -1.3 | x | x
